# Screening data deposited in PubChem BioAssay by several laboratories.
# Most compounds without a hit are left out; they make up all but 9.6% or so of the library.
# PTEN del growth: suppresses growth of cells with PTEN deletion; HCT116 PTEN-null viability, CellTiter-Glo, 60 h; hits give low values; viability, % at 10 µM; 140,000 compounds, 1.2% hits;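 active = viability at or below a set limit, 4 SD under the median of all tested compounds, cut at about 3.7% in these data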;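 also: PTEN knockout HCT116 line with beta catenin targeted HCT116 as companion control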
# HCT116 bCat-KO: beta-catenin-lacking colon tumor cell growth suppression; HCT116 beta-catenin knockout viability, CellTiter-Glo, 60 h; hits give low values; viability, % at 10 µM; 140,000 compounds, 1.5% hits;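 active = viability at or under a set limit, the compound median less 4 SD, cut at about 6% in these data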;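 also: 0% = Hyamine 1622 control at 20 µM and 100% = untreated cell control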
# L major viab: inhibitors of Leishmania major promastigote growth | Leishmania major promastigotes, resazurin fluorescence viability | inhibition, % at 10 µM | 200,000 compounds, 9% hits | AID 1063; in the data active = inhibition above about 50%;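 also: promastigotes grown with compound for 44 hours at 28 °C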
# Ins promoter up: MIN6 insulin promoter up-regulation. 190,000 compounds, 0.3% hits. MIN6 insulin promoter-GFP reporter, high-content imaging; hits give high values. z-score at 5 µM;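 active = z-score above 3 at 5 µM with at least 500 cells counted in the well; inconclusive = wells under 500 cells, flagged as cytotoxic or low count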
# INS promoter inh: TRM-6 insulin promoter activity inhibition; TRM-6 cells (human fetal islet line), insulin promoter-eGFP reporter, imaging; reporter expression induced with tamoxifen; inhibition, % at 2 µM; 130,000 compounds, 0.9% hits; AID 1273;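 active = inhibition above the mean plus 3 SD, with well images judged a real hit on visual review, cut at about 60% in these data, passing the limit was not always enough; inconclusive = inhibition over the cutoff but images rejected on review; inactive = inhibition not above the cutoff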
# Autophagy mod: autophagy modulation, high-content screen; 190,000 compounds, 0.98% hits; calls only at 10 µM (by protocol); MEF GFP-LC3 puncta imaging; test concentration mostly 10 µM;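 active = percentage of spot-positive cells more than 3 SD above its plate mean, without a fluorescence outlier flag or 80% toxicity; inconclusive = no clear call, values can overlap the other calls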;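 also: spot-positive cell cutoff set from DMSO-treated cells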
# * hit, by the source's call; i = inactive; ? = inconclusive; nt = no result given; + = active, no number.
SMILES,PTEN del growth,HCT116 bCat-KO,L major viab,Ins promoter up,INS promoter inh,Autophagy mod
Cc1cccc(C)c1OCc1nnc(SCC(=O)Nc2nccs2)o1,94,85,21,0.85,nt,i
COc1ccc(C(=O)NC(=S)Nc2ccc(CN3CCCCC3)cc2)cc1Cl,nt,nt,99*,-1.1,nt,i
COc1ccc(COCC(O)CN2CCC(CN3C(=O)c4cccc5cccc(c45)C3=O)CC2)cc1OC (configuration not stated),39,37,22,-0.71,-67,i
Nc1c(C(=O)Nc2ccccc2F)sc2nc(Cc3ccccc3)cc(C(F)(F)F)c12,94,93,2,nt,16,+
CC(=O)OCCCNc1cc(SCc2ccco2)c2nonc2c1[N+](=O)[O-],3.5*,2.3*,51*,0.8,37,i
COC(=O)C1=CN(Cc2cccs2)C=C(C(=O)OC)C1c1cccc(Cl)c1,nt,nt,-2,0.01,nt,i
COc1ccccc1N=Nc1nc(-c2ccccc2)c(-c2ccccc2)[nH]1,79,72,67*,-0.89,-7,i
Cc1c(C(=O)OC(C)C)sc(NC(=O)C2CCCO2)c1C(=O)OC(C)C (configuration not stated),85,88,17,-1.6,-3,i
CCOc1ccccc1N1CC(C(=O)Nc2nccs2)CC1=O (configuration not stated),92,95,-9,-0.56,28,i
COc1cc2c(C(=O)N3CCN(c4cccc(Cl)c4)CC3)cn(CC(C)C)c(=O)c2cc1OC,76,59,58*,-1.4,26,i
COc1c(S(=O)(=O)NCCN2CCOCC2)ccc(Cl)c1Cl,108,100,67*,0.26,22,i
Cc1ccc(C2CN(C)C3(C(=O)Nc4ccccc43)C23COc2ccccc2C3=O)cc1 (configuration not stated),44,57,29,-0.78,-20,i
CCN(CC1COc2ccccc2O1)C(=S)NCCCN(C)C (configuration not stated),nt,nt,25,nt,nt,i
CC(=O)C1=C(C)NC(SCC(=O)c2ccccc2)=C(C#N)C1c1ccco1 (configuration not stated),51,64,8,-0.56,-57,i
CC1=NN(c2ccccc2)C(=O)/C1=C/c1cccs1,89,95,11,-0.04,27,i
OCCNCCOc1ccccc1F,98,96,-6,-0.69,0,i
O=C(CSc1nc(-c2ccccc2)cs1)NCCN1C(=O)CSC1=O,nt,nt,1,0.15,nt,i
NC(=O)c1nc(C2CCCCC2)nc2c1[nH]c(=O)n2-c1ccc(F)cc1,81,84,54*,1.2,nt,i
Cc1ccccc1Oc1cc(NC(=O)CCCn2nc(C)c([N+](=O)[O-])c2C)cc([N+](=O)[O-])c1,63,61,98*,-0.46,-16,i
Cc1nc(Nc2cccc(C(F)(F)F)c2)nc2c1C(=O)CC(C)C2 (configuration not stated),38,59,-2,-0.06,28,+
Fc1ccc(/C=N/NC(=S)Nc2ccc(Cl)cc2Cl)cc1,nt,nt,nt,0.56,nt,nt
Cc1ccn2c(Nc3ccccc3C)c(-c3ccccn3)nc2c1,nt,nt,101*,-3.6,7,i
CCc1ccc(NC(=O)c2sccc2-n2cccc2)cc1,84,90,-1,-0.82,-19,i
O=C(c1ccc(S(=O)(=O)NCC2CCCO2)cc1)N1CCN(c2cccc(Cl)c2)CC1 (configuration not stated),nt,nt,0,-1.4,nt,i
O=C(Cn1c(=O)n(Cc2ccco2)c(=O)c2c3c(sc21)CCCCC3)c1ccccc1,71,87,13,nt,-44,i
SMILES,PTEN del growth,HCT116 bCat-KO,L major viab,Ins promoter up,INS promoter inh,Autophagy mod
CSc1nnc(Nc2ccccc2C)s1,83,94,0,-0.31,nt,i
Nc1nc(SCC(=O)Nc2ccc(S(N)(=O)=O)cc2)n[nH]1,nt,nt,-7,-0.2,nt,i
O=C(Nc1ccc(CN2CCOCC2)cc1)c1ccc(-c2cc(Cl)ccc2Cl)o1,30,27,99*,-0.89,13,i
CC1(C)CC(=O)C2=C(C1)N(CCN1CCOCC1)C1=C(C(=O)CC(C)(C)C1)C2c1cccc(Cl)c1,93,87,61*,-0.63,nt,i
CC(C)CCNC(=O)C1CCN(c2nc3ccccc3o2)CC1,90,84,0,-0.49,nt,i
CCOC(=O)C1CCCN(CCC(=O)Nc2ccc3c(c2)CCC3)C1 (configuration not stated),93,87,90*,-0.14,nt,i
O=C(CCN1CCc2ccccc2C(c2ccccc2)C1)c1ccc2c(c1)OCCO2 (configuration not stated),42,71,100*,nt,31,i
C=CCn1ncc(OC)c(Cl)c1=O,101,81,-7,nt,54,i
